Inconclusive results are not listed. The source made the active and inactive calls. The call rests on the fitted dose curve; in most records, active means well fitted activation curve with a large enough effect; inconclusive means small, poorly fitted or top-dose-only effect; inactive means flat fitted curve, though single readings scatter.
experiment: qHTS for Inhibitors of Cell Surface uPA Generation: Confirmatory Assay for Cherry-picked Compounds; conditions: cell surface uPA activity generation, qHTS confirmation; series mostly up to 115 µM
Procedure, shortened: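 RAW 264.7 cells at 4000/well, incubated overnight, then treated with compounds. After 24 h at 37 C, viability was read by ATPlite luminescence. An increase in signal indicates blocked uPA-dependent LF entry.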

Potency, inactive:
COc1ccc(C(=O)NCCOC(C)C)cc1OC1CCN(C(C)=O)CC1, O=C1C[C@@H]2CCN3C(=O)CCC[C@@H]([C@H]23)[C@H]1Cc1ccccc1, CCCCCOC(=O)Nc1nnc(CCCCC)s1, CCN1CCN(C(c2ccccc2)c2nnnn2Cc2ccc3c(c2)OCO3)CC1 (centres undefined), O=C(NCCc1cn2ccsc2n1)c1cccs1, CCCCn1c(=NC(=O)c2ccco2)c(C(=O)OCC)cc2c(=O)n3cccc(C)c3nc21, Cn1c(CN2CCCC2)nc2cc(NC(=O)COc3ccccc3)ccc21, COc1ccc(C2C(C(=O)c3ccc(C)o3)=C(O)C(=O)N2CC2CCCO2)cc1OC (centres undefined), O=C(Nc1ccc(NC(=O)c2ccco2)c(Cl)c1)c1ccccc1, O=C(c1cccc(F)c1)N1CCN(Cc2cccc(Br)c2)CC1, Cc1cc(C)c(S(=O)(=O)N2CCCOC2CNC(=O)C(=O)NCc2cccs2)c(C)c1 (centres undefined), Cc1ccc(NC(=S)N2CCN(Cc3ccc4c(c3)OCO4)CC2)c(C)c1, COCCNC(=O)COCc1cc(-c2ccc3c(c2)OCO3)on1, Cc1ccc(N2C(=O)c3ccccc3C2(O)c2ccccc2)cc1 (centres undefined), O=C(NC1CCCC1)c1nc2c(nnn2Cc2ccccc2Cl)c(=O)[nH]1, O=c1ccc(S(=O)(=O)N2CCCC2)c[nH]1, C[C@@H]1O[C@@H](O[C@@H]2C(=O)c3c(O)cc(O)cc3O[C@H]2c2ccc(O)c(O)c2)[C@H](O)[C@H](O)[C@H]1O, COC(=O)/C(C#N)=C/c1c(N2CCN(c3ccccc3)CC2)nc2c(C)cccn2c1=O, Cn1nc(N2CCN(S(=O)(=O)c3ccccc3)CC2)c(=O)n(C)c1=O, CC(C)C(=O)Nc1nnc(SCc2cccc(F)c2)s1, CCN(CC(=O)Nc1c(F)cccc1F)C(=O)c1ccc(-c2ccc(C(C)=O)cc2)o1, COC(=O)CCSCC(=O)N1N=C(c2ccc(OC)cc2)CC1c1cccc(OC)c1OC (centres undefined), CC(=O)NS(=O)(=O)c1ccc(NC(=O)c2cccc(OCc3c(C)noc3C)c2)cc1, Cc1cc(=O)n2nc(N3CCCC(C(=O)NCc4ccc(Cl)cc4)C3)sc2n1 (centres undefined), COc1ccc(C2=NS(=O)(=O)N(C)C(C(=O)NCc3ccccn3)=C2)cc1, CCCOc1ccc(S(=O)(=O)NNC(=O)c2cc3ccccc3o2)cc1, Cc1[nH]c(=O)[nH]c(=O)c1S(=O)(=O)N1CCCc2ccccc21, CCOc1ccccc1CN1CCCC(CNS(=O)(=O)c2ccc(OC)cc2)C1 (centres undefined), CC(C)(C)OC(=O)N(Cc1ccccc1)Cc1ccccc1OCc1cccc(NC(=O)C2CC2)c1, CCOCCCn1c(SCC(=O)Nc2cc(OC)ccc2OC)nc2ccccc2c1=O, O=C(CN1CCN(Cc2ccc(Cl)cc2)C1=O)NCc1cccs1, COc1ccccc1C(=O)NCCC(=O)NCC(c1ccc(F)cc1)N1CCOCC1 (centres undefined), O=C(Cc1ccc(Cl)cc1)NC(=S)Nc1ccccc1O, COCC(=O)N1CCC(n2nccc2NC(=O)c2ccccc2OC)CC1, COc1ccc2c(ccn2S(=O)(=O)c2ccccc2)c1, Cc1cccc(NC(=O)c2cc3c(=O)n4ccccc4nc3s2)c1, COc1ccc(S(=O)(=O)N2CCN(Cc3ccccc3)CC2)c(C)c1, Cc1cc(C)n(CCCNC(=O)c2ccc(C)o2)n1, CC1CCC(NC(=O)c2nn(C)c3c2CS(=O)(=O)c2ccccc2-3)CC1 (centres undefined)

— PubChem BioAssay AID720519 (National Center for Advancing Translational Sciences (NCATS), 2013)
